Data published in ChEMBL document CHEMBL3988442, “University of Dundee, Small-Polar-MMV Screening Library” (2021).
For some of these results: Potency and affinity values are given separately.

Tests used:
Parameters in all cases: scale not given: direction of the effect not stated beside the values
[1] = target: Protein translocase subunit SecA (Escherichia coli (strain K12)) (UniProt P10408); test: Assay to Identify E. coli SecA ATPase Inhibitors; format: functional; conditions: 30 µM
[2] = target: T1, Ubiquitin-activating enzyme e1, putative (Leishmania donovani (strain BPK282A1)) (UniProt E9BSI1); test: Leishmania donovani Ubiquitin Activating Enzyme (LdE1); format: functional; conditions: 30 µM
T1 sequence (whole entry): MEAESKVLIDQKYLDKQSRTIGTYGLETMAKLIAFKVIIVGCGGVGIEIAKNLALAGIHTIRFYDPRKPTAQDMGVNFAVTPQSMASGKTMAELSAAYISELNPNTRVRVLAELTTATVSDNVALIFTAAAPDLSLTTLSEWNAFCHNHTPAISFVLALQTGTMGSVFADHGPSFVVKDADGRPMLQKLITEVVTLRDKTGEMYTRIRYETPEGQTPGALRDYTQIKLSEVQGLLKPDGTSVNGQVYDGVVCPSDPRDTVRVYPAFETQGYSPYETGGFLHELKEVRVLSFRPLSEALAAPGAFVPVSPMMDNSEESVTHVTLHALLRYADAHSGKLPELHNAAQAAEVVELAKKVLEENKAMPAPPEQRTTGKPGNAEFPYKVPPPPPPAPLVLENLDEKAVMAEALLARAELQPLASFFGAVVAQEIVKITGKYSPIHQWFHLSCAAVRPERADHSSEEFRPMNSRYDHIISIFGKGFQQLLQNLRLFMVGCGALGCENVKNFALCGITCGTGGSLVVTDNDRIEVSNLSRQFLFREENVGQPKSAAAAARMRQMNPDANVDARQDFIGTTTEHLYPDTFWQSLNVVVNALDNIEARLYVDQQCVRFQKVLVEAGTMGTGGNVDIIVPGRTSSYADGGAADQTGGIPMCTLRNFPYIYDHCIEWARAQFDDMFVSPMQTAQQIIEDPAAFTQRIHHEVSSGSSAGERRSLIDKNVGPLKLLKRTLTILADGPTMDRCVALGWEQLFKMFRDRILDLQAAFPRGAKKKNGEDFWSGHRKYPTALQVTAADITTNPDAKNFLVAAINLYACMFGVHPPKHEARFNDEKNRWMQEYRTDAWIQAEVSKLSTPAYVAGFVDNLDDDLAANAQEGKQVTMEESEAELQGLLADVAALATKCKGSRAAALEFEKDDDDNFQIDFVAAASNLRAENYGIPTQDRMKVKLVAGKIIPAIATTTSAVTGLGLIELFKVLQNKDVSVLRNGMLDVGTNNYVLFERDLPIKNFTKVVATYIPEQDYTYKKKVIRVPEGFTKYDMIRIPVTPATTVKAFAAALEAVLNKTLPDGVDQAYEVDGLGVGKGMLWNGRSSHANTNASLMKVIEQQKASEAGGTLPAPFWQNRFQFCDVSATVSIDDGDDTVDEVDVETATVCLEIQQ

[3] = target: AMP-activated protein kinase, AMPK (Homo sapiens) (UniProt P54646+O43741+P54619+Q9UGJ0+Q9Y478+Q13131+Q9UGI9); test: AMP-dependent Kinase enzyme assay. An in vitro enzyme assay that detects ADP turnover that is directly proportional to AMPK activity. This uses naive AMPK that is activated during the assay with MK-8722; format: functional; conditions: 30 µM
[4] = target: Sialic acid-binding Ig-like lectin 9 (Homo sapiens) (UniProt Q9Y336); test: Hs-Siglec9 ALPHAscreen SOP 20170721; conditions: 10 µM
Sequence of Sialic acid-binding Ig-like lectin 9 (Homo sapiens) (Q9Y336 whole entry): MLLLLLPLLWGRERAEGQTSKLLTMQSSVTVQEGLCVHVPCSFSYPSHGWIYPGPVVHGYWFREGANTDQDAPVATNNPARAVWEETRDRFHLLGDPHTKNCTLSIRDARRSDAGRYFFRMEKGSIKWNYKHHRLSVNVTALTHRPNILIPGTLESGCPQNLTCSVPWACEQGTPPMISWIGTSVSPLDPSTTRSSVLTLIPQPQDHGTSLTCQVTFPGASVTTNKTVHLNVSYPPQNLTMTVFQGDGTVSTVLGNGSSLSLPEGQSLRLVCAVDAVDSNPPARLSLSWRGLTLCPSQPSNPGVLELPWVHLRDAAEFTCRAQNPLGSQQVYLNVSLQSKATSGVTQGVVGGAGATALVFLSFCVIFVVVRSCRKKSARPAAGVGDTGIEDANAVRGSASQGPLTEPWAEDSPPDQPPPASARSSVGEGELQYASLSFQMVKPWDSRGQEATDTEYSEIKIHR

[5] = tested on: Trypanosoma cruzi; test: Trypanosoma cruzi phosphomannomutase and mannose-1-phosphate guanylyltransferase assay; format: functional; conditions: 10 µM
[6] = target: T2, Arginase-2, mitochondrial (Homo sapiens) (UniProt P78540); test: in vitro enzyme assay to detect the production of urea directly proportional to the activity of Arginase II; format: functional; conditions: 33.3 µM; further: in the data most compounds retested in dose-response had high values
T2 sequence (whole entry): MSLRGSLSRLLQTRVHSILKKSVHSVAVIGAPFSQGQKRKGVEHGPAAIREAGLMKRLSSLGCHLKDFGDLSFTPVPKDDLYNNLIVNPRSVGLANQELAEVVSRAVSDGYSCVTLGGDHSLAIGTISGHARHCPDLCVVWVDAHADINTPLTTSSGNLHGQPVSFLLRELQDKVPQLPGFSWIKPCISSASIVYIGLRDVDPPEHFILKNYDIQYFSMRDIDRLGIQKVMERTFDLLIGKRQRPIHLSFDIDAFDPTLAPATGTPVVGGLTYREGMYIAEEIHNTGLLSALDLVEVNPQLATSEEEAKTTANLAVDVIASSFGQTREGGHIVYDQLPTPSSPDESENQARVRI

[7] = target: T3, Proteasome subunit beta (Trypanosoma cruzi) (UniProt O96673); test: Trypanosoma cruzi proteasome chymotrypsin-like activity (TcProtChymo) assay.; further: in the data most compounds retested in dose-response had high values; format: functional; conditions: 9.37 µM
T3 sequence (whole entry): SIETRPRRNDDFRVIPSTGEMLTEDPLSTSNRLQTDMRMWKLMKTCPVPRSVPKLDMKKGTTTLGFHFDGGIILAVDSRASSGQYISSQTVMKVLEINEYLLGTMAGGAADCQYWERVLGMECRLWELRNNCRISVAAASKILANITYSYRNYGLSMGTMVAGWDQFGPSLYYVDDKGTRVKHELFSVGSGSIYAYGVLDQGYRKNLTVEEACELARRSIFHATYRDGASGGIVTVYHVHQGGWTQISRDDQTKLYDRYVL

[8] = species on record: Homo sapiens; test: To identify inhibition of the IFN signalling (Jak-Stat) pathway via expression of an eGFP reporter gene under the control of an IFN-stimulated response element (ISRE) containing MxA promoter.; format: functional; conditions: 30 µM
[9] = target: T4, Tyrosyl-tRNA synthetase, putative (Trypanosoma cruzi (strain CL Brener)) (UniProt Q4DSP6); test: Trypanosoma cruzi tyrosyl tRNA synthetase (TcYRS) _High Tyrosine SOP; format: functional; conditions: 30 µM; further: in the data most compounds retested in dose-response had high values
T4 sequence (whole entry): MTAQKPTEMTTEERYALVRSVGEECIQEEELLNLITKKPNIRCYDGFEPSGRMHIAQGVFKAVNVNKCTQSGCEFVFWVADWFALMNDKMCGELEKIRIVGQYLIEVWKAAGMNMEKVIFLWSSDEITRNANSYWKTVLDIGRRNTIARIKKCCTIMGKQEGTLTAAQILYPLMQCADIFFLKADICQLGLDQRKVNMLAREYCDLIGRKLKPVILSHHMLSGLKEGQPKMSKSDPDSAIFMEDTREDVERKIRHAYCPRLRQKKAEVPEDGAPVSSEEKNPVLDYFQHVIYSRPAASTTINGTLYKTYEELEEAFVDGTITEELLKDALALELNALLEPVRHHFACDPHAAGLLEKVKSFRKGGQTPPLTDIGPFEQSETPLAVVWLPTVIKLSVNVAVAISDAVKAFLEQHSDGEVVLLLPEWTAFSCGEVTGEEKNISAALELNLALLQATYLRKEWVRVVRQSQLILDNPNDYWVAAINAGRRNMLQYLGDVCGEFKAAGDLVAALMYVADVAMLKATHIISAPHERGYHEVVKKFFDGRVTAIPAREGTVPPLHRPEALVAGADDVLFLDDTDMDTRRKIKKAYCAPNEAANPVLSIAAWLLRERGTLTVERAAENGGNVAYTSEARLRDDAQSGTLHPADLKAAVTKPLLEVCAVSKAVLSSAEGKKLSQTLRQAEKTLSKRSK

[10] = target: T4, Tyrosyl-tRNA synthetase, putative (Trypanosoma cruzi (strain CL Brener)); test: Trypanosoma cruzi tyrosyl tRNA synthetase (TcYRS) SOP; format: functional; conditions: 30 µM
[11] = target: Chromo domain-containing protein 1 (Saccharomyces cerevisiae (strain ATCC 204508 / S288c) (Baker's yeast)) (UniProt P32657); test: ScCHD-1 Enzyme Inhibition Assay; format: functional; conditions: 30 µM; further: in the data most compounds retested in dose-response had high values
Sequence of Chromo domain-containing protein 1 (Saccharomyces cerevisiae (strain ATCC 204508 / S288c) (Baker's yeast)) (P32657 whole entry, the tested form may be a part): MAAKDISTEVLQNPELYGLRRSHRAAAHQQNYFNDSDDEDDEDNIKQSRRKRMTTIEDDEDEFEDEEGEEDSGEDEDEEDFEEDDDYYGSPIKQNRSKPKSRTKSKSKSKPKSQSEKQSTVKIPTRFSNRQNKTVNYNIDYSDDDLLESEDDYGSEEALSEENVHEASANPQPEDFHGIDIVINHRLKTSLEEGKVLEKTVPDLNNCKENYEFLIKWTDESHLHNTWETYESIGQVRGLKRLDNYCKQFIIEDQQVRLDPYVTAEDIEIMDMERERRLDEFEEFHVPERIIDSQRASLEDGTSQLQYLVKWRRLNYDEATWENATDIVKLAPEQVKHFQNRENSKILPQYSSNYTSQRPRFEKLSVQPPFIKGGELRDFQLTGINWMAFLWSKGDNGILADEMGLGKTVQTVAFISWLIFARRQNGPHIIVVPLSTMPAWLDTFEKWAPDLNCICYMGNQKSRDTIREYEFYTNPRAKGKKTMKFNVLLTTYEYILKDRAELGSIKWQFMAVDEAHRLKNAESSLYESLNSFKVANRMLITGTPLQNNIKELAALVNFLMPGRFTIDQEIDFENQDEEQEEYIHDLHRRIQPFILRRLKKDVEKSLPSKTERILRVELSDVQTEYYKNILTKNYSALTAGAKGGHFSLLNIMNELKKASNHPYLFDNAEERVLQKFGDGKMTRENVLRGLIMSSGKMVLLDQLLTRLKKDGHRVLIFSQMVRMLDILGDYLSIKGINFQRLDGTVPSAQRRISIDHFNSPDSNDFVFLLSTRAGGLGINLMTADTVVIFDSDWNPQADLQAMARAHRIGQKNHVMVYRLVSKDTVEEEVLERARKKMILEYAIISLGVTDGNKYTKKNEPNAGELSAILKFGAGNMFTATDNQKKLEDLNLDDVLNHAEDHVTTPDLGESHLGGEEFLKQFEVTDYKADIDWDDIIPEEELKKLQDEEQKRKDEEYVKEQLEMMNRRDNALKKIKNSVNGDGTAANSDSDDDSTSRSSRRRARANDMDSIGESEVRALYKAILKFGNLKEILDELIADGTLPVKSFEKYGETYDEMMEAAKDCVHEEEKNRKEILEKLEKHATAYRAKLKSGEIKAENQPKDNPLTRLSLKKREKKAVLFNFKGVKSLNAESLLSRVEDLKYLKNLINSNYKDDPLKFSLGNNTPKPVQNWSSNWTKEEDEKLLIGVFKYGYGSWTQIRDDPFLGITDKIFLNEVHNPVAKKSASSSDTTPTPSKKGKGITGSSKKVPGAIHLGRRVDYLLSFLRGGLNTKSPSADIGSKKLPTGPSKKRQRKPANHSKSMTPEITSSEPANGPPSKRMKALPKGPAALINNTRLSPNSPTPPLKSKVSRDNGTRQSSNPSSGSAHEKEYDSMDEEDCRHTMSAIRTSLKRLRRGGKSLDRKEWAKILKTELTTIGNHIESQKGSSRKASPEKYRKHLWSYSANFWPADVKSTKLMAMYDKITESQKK

Sequence of Protein translocase subunit SecA (Escherichia coli (strain K12)) (P10408 whole entry): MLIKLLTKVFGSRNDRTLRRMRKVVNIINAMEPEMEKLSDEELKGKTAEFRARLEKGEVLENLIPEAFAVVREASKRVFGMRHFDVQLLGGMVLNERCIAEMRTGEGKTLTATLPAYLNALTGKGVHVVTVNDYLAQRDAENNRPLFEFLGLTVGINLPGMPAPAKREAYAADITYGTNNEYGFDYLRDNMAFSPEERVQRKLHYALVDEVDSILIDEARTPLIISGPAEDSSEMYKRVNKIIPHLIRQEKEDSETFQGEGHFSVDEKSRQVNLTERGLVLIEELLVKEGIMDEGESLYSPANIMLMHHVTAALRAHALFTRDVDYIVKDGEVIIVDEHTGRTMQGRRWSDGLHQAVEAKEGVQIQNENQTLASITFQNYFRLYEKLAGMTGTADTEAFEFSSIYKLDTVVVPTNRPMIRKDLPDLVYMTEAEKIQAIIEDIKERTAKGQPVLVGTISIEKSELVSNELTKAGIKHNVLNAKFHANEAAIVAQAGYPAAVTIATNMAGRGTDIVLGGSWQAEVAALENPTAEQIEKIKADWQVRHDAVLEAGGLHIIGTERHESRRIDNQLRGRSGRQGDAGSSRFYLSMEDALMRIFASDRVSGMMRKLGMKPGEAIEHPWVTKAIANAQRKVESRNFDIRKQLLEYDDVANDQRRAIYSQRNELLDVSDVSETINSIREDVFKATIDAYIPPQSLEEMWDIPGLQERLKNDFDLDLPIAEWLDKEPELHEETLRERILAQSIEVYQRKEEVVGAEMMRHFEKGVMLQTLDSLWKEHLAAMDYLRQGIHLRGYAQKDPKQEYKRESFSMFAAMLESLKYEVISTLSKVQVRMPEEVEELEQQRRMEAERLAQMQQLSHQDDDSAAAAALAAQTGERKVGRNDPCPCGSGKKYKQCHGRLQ

| Compound | Percent Effect [1] | Percent Effect [2] | Percent Effect [3] | Percent Effect [4] | Percent Effect [5] | Percent Effect [6] | Percent Effect [7] | Percent Effect [8] | Percent Effect [9] | Percent Effect [10] | Percent Effect [11] |
| --- | --- | --- | --- | --- | --- | --- | --- | --- | --- | --- | --- |
| COc1ncccc1C(=O)NCC(C)Oc1cccnc1 (stereo unspecified) | -3.65% | 5.41% | 1.52% | 2.58% | 0.386% | 1.91% | 4.83% | -3.73% | 6.88% | 12.2% | -3.26% |
| CCc1noc(C)c1C(=O)N1CCCC1c1c(C)nn(C)c1OC (stereo unspecified) | -2.91% | -2.53% | 2.09% | 2.98% | 2.36% | -3.42% | -3.03% | -17.3% | 1.48% | 1.27% | 0.826% |
| Cc1ccc(C)c(NC(=O)c2n[nH]c(-n3cnnc3)n2)c1 | -1.59% | 6.67% | 0.649% | 8.26% | 2.75% | -2.64% | 9.24% | 18.5% | 6.35% | 10.3% | -4% |
| O=S(=O)(N(Cc1ccccn1)C1CC1)N1CCCC1c1ccco1 (stereo unspecified) | -4.42% | 16.2% | 0.691% | 9.84% | 5.66% | -2.77% | 0.359% | 5.33% | 3.96% | 18.3% | -5.26% |
| N#Cc1cccnc1NCCNC(=O)N1CCCC(C(F)(F)F)C1 (stereo unspecified) | -0.35% | 10.8% | -2.73% | 11.1% | 4.83% | 13.3% | 19% | 23.4% | 4.76% | 19.5% | -4.05% |
| Cn1cc(C[C@H]2[C@@H](O)CCN2C(=O)C2CC=CC2)cn1 | -1.02% | 7.79% | 8.48% | -3.96% | 0.69% | 12.3% | 17.8% | 26.4% | 1.06% | 14.1% | -9.76% |
| CCCn1ccc(C(=O)N2CCC(C)CC2)n1 | -3.61% | 10.4% | 1.17% | 5.81% | 0.295% | -44.1% | 6.49% | -8.22% | 8.6% | 18.5% | -1.29% |
| Cc1noc(C)c1CN1CC2(CCN(C(=O)c3c[nH]cn3)C2)CC1=O (stereo unspecified) | -0.0681% | 13.3% | -2.8% | 13.2% | -3.48% | -49.3% | 17.8% | -2.42% | 2.08% | 17.5% | -4.57% |
| COc1ccccc1C1(C(=O)NCCN2CCOCC2)CCOCC1 | -0.484% | 10.8% | -1.78% | -1.23% | -0.0943% | -2.81% | 12.4% | -15.9% | 3.45% | 13.6% | -7.26% |
| COc1ccc(F)c(CN2CCC3(CCC(=O)N(CC(N)=O)C3)CC2)c1 | -4.11% | 5.33% | -12.6% | -1.01% | -3.02% | -3.12% | 12.4% | 36.4% | 6.01% | 8.64% | -5.79% |
| CC(=O)NCC(=O)N1CC[C@H](OCC2CC2)[C@@H]1Cc1cccnc1 | -0.669% | 5.33% | -3.45% | 5.96% | -2.51% | -50% | 5.47% | 1.5% | 1.04% | -47.5% | -0.336% |
